Compounds without any hit were thinned out: in the full panel of roughly 83,000, 20% have a hit.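 Negative percent growth values reflect cell death: -40 means 40% of the cells present at the start died, and -100 means all died.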 The source made the active and inactive calls. How the source made its calls: active means growth percent below 10; inactive means the rest.
Experiments:
Assay in all cases: NCI-60 one-dose screen, 48 h (100 = growth as untreated, 0 = no growth, -100 = all killed)
Settings in all cases: 10 µM unless noted
[1] = system: SR leukemia
[2] = system: RPMI-8226 leukemia
[3] = system: OVCAR-8 ovarian
[4] = system: OVCAR-5 ovarian
[5] = system: OVCAR-4 ovarian
[6] = system: SK-OV-3 ovarian
[7] = system: IGROV1 ovarian
[8] = system: OVCAR-3 ovarian
[9] = system: HS 578T breast
[10] = system: NCI/ADR-RES ovarian

Measured: growth

CCCCNC(=O)Oc1ccc(/C(=C(/C)Cc2ccc(OC)cc2)c2ccc(OCCN3CCCCC3)cc2)cc1
active: [1] -40.5%
inactive: [2] 32.3% | [3] 84.7% | [4] 84.5% | [5] 69.3% | [6] 95.5% | [7] 84.5% | [8] 77.1% | [9] 72.9%

S=c1[nH]c(=S)c2c(-c3ccccc3)c(-c3ccccc3)oc2[nH]1
inactive: [1] 94.2% | [2] 107% | [3] 110% | [4] 95.2% | [5] 95.2% | [6] 103% | [7] 99.6% | [8] 105% | [9] 104%

CCN(CC)c1ccc(/C=N/NC(=O)Cc2ccc(Nc3ccnc(C(F)(F)F)c3)cc2)c(O)c1
inactive: [1] 19.7% | [2] 25.8% | [3] 28.8% | [4] 48.2% | [5] 20.9% | [6] 28% | [7] 25.1% | [8] 32.4% | [9] 37.7%

C=C1C(=O)O[C@H]2[C@H]1CC/C(COC(=O)/C=C\C(=O)NCc1ccc(Cn3c(=O)sn(CCCl)c3=O)cc1)=C\CC[C@@]1(C)O[C@@H]21
inactive: [1] 15.5% | [2] 74.8% | [3] 86.9% | [4] 91% | [5] 96.3% | [6] 115% | [7] 34.8% | [8] 36.2% | [9] 110% | [10] 108%

Cc1ccc(C)c2c(C)c(C(=O)Nc3cccc(-n4cccn4)c3)oc12
inactive: [1] 56.7% [50 µM] | [2] 43.8% [50 µM] | [3] 42.4% [50 µM] | [4] 93.6% [50 µM] | [5] 50.4% [50 µM] | [6] 111% [50 µM] | [7] 76.3% [50 µM] | [8] 82% [50 µM] | [9] 81.1% [50 µM]

O=C1c2ccccc2C(=O)c2c1cc1c(c2[N+](=O)[O-])OCO1
inactive: [1] 14.6% | [3] 14.4% | [5] 19.2%
active: [2] 7.28% | [4] 9.69% | [6] -14.7% | [7] 5.43% | [8] -20.9% | [9] 6.81%

CCOc1cccc(/C=N/NC(=O)c2cccc(Nc3ccnc(C(F)(F)F)c3)c2)c1O
inactive: [1] 41.4% | [2] 27.3% | [3] 24.4% | [4] 40.9% | [5] 39.1% | [6] 30.2% | [7] 24.2% | [8] 43.2% | [9] 43.7%

COc1cccc(/C=C/C(=O)c2cc3c(N)c(C(=O)Nc4cccc5ccccc45)sc3nc2C)c1
inactive: [1] 12.5% | [4] 15.8% | [5] 56.8% | [6] 56.2% | [9] 15%
active: [2] -18.9% | [3] 3.72% | [7] -3.98% | [8] -17%

COc1ccc2c(c1)c(-c1nc(-c3c[nH]c4ncccc34)cs1)cn2CCCN1CCOCC1
inactive: [3] 25.3% | [4] 68.1% | [5] 41.5% | [6] 51.8% | [7] 22.9% | [8] 44%
active: [1] 6.64% | [2] 0.661% | [9] 2.12%

CCSc1oc(C)nc1[P+](c1ccccc1)(c1ccccc1)c1ccccc1
inactive: [1] 36.2% | [3] 21.5% | [4] 69.2% | [5] 38.2% | [6] 28% | [7] 30.3% | [8] 15.8% | [9] 56.3%
active: [2] 5.08%

COc1cc(-c2nc3sccn3c2-c2ccnc(NCCNS(=O)(=O)c3ccc(Cl)cc3)n2)ccc1F
active: [2] -18.9%
inactive: [1] 34.5% | [3] 12.3% | [4] 112% | [5] 21.3% | [6] 54.4% | [7] 41.8% | [8] 43.1% | [9] 49.5%

O=C1c2cccc3cccc(c23)C(=O)N1C/C=C/c1ccc2c3c(cccc13)C(=O)N(CCO)C2=O
inactive: [1] 67.1% | [2] 74% | [3] 69.6% | [4] 79.2% | [5] 40.1% | [6] 72.3% | [7] 78.7% | [8] 87.9% | [9] 61.6%

O=C1Nc2ccccc2C1(c1c[nH]c2ccccc12)c1c[nH]c2ccccc12
inactive: [1] 77.1% | [2] 77.5% | [4] 65.4% | [6] 72.8% | [10] 27.1%
active: [3] -9.32% | [5] -25.2% | [7] 8.3% | [8] -47.2% | [9] -17.9%

COc1ccc(/C=C/C(=O)c2cc3c(N)c(C(=O)Nc4cccc(Cl)c4C)sc3nc2C)cc1
active: [2] -11.8% | [3] -8.6% | [8] 8.05% | [9] 6.35% | [10] -25.5%
inactive: [1] 16.2% | [4] 27.6% | [5] 37% | [6] 23.8% | [7] 21.9%
